# Where “and” joins values, the source holds several entries; their conditions need not be identical. Equal entries are not always repeated. Structures can show the parent of a compound that is named as a salt. Screen size: about 5,800 compounds; about 620 (11%) showed activity. The sample holds actives, similar compounds and a random draw of the others, so the mix is not that of the screen. Values without a mark were called inactive.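 The calls were made as follows: active = score above a cut-off or among the top three wells of a plate; in these data no inactive exceeds 0.85.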
# Test system: primary human hepatic stellate cells (donor 1)
# Test: scaled lipid accumulation score (0 = DMSO-like, 1 = nortriptyline-like); higher = stronger HSC inactivation (lipid re-accumulation), active = hit call of the paper
# Conditions: 48 h
# [1] = library stock concentration: 10 mM
# [2] = library stock concentration: 3.33 mM
# [3] = library stock concentration: 1 mM
smiles,measurement,setting,value
Cc1ccc(NC(=O)C(C)C)cc1C1CCN(Cc2ccc(Oc3ccc(F)c(F)c3)cc2)CC1.Cl,scaled lipid accumulation score,[1],1.29 (active)
CC(=O)c1ccc(N2CCOCC2)cc1O [DNA-PK Inhibitor III],scaled lipid accumulation score,[2],≤ 0
N[C@@H](CCC(=O)N[C@@H](CSN=O)C(=O)NCC(=O)O)C(=O)O [S-Nitrosoglutathione],scaled lipid accumulation score,[1],≤ -0.032
Cc1cc2nc3c(=O)[nH]c(=O)nc-3n(CC(O)C(O)C(O)COP(=O)(O)O)c2cc1C (stereo not drawn),scaled lipid accumulation score,[1],≤ 0
CC1=C(C(=O)OC2CCCCC2)C(c2ccc([N+](=O)[O-])cc2)C2=C(CC(C)(C)CC2=O)N1 (stereo not drawn) [listing 1 of 2 here],scaled lipid accumulation score,[1],0.997 (active)
CC1=C(C(=O)OC2CCCCC2)C(c2ccc([N+](=O)[O-])cc2)C2=C(CC(C)(C)CC2=O)N1 (stereo not drawn) [listing 2 of 2 here],scaled lipid accumulation score,[2],0.763
COC(=O)C1=C(C)NC(C)=C(C(=O)OC2CCCN(Cc3ccccc3)C2)C1c1cccc([N+](=O)[O-])c1 (stereo not drawn) [Benidipine HCl],scaled lipid accumulation score,[2],0.027
same,scaled lipid accumulation score,[1],0.476
COC(=O)C1=C(C)NC(C)=C(C(=O)OC2CCCN(Cc3ccccc3)C2)C1c1cccc([N+](=O)[O-])c1 (stereo not drawn),scaled lipid accumulation score,[1],0.032
CNCCCCOc1ccccc1Cc1ccccc1.Cl [Bifemelane hydrochloride],scaled lipid accumulation score,[1],1.41 (active)
CCCCCCOc1ccccc1C(N)=O [Exalamide],scaled lipid accumulation score,[1],≤ -0.027
CNCCCCOc1ccccc1Cc1ccccc1 [Bifemelane],scaled lipid accumulation score,[1],1.08 (active)
COC(=O)c1c(C)[nH]c(C)c1C(=O)c1ccccc1Cc1ccccc1,scaled lipid accumulation score,[1],0.13 and 0.001
CCOC(=O)c1c(Cc2cccc(Cl)c2)[nH]c2c1cc(O)c1ccccc12,scaled lipid accumulation score,[3],≤ 0
CC/C=C\C/C=C\C/C=C\CCCCCCCC(=O)NCCO [.alpha.-Linolenoyl Ethanolamide],scaled lipid accumulation score,[3],0.006
CCOc1nc(NC(=O)Cc2cc(OC)ccc2OC)cc(N)c1C#N [JNK Inhibitor VIII],scaled lipid accumulation score,[2],≤ 0
CNc1cc(OC)c(C(=O)NC2CCN(Cc3ccccc3)C2C)cc1Cl (stereo not drawn) [Nemonapride],scaled lipid accumulation score,[1],0.728
NC(=O)Nc1sc(-c2ccccc2)cc1C(N)=O [IKK-2 Inhibitor VI],scaled lipid accumulation score,[2],≤ 0
COc1cccc(CCc2ccccc2OCC[C@@H]2C[C@@H](O)CN2C)c1.Cl,scaled lipid accumulation score,[1],1.18 (active)
c1ccc2c(Cc3c[nH]c4ccccc34)c[nH]c2c1 [Diidolylmethane],scaled lipid accumulation score,[3],≤ -0.021
OC1(c2ccc(Cl)cc2)CCN(Cc2c[nH]c3ccccc23)CC1,scaled lipid accumulation score,[1],1.17 (active)
OCc1c[nH]c2ccccc12 [Indole-3-carbinol],scaled lipid accumulation score,[2],≤ 0
same,scaled lipid accumulation score,[1],≤ 0

# Source: the supplement of paper PMC9135407
